PubChem BioAssay AID1159580 (chemical genetic matrix, 2015)
Where “and” joins values, the source holds several entries; their conditions need not be identical. Equal values may be shown once. The whole screen tested about 5,500 compounds, of which about 2,000 (36%) were called active. Another 18% or so got no clear call; they are omitted. Rule as the data show it: active = normalized growth mostly below about 0.91 (no sharp cut-off); inconclusive = no clear call, values can overlap the other calls; inactive = mostly above about 0.92. The list shows a part of the results.

Assay: chemical genetic growth profiling, strain panel (AID 1159580);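 also: tested at 20 µM; growth read once vehicle control cultures reached saturation at 30 °C; 1 = growth at the plate median or of vehicle wells; lower values mean less growth of the strain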
Conditions: S. cerevisiae deletion strains, growth OD

Measured: normalized growth

C=C[C@H]1CN2CC[C@H]1C[C@H]2[C@H](O)c1ccnc2ccccc12
inactive: locus YAL013W, strain DEP1, hits give low values 1.01 | locus YAL021C, strain ccr4, hits give low values 1 | locus YAL026C, strain drs2, hits give low values 0.995 | locus YAL030W, strain snc1, hits give low values 0.997 | locus YBL061C, strain skt5, hits give low values 0.995 | locus YBR009C, strain hhf1, hits give low values 0.992 | locus YBR021W, strain FUR4, hits give low values 1.01 | locus YBR023C, strain chs3, hits give low values 0.992 | locus YBR171W, strain sec66, hits give low values 1 | locus YBR229C, strain ROT2, hits give low values 1.01 | locus YBR231C, strain swc5, hits give low values 0.984 | locus YBR279W, strain paf1, hits give low values 1 | locus YCL011C, strain gbp2, hits give low values 1.01 | locus YCL016C, strain dcc1, hits give low values 0.994 | locus YCL029C, strain bik1, hits give low values 0.969 | locus YCL061C, strain MRC1, hits give low values 0.983 | locus YCL069W, strain vba3, hits give low values 1.01 | locus YCR088W, strain abp1, hits give low values 1 | locus YDL005C, strain med2, hits give low values 0.997 | locus YDL035C, strain GPR1, hits give low values 0.986 | locus YDL040C, strain nat1, hits give low values 0.999 | locus YDL074C, strain BRE1, hits give low values 1.04 | locus YDL101C, strain DUN1, hits give low values 0.988 | locus YDL134C, strain PPH21, hits give low values 1 | locus YDL185W, strain tfp1, hits give low values 0.965 | locus YDL192W, strain arf1, hits give low values 0.979 | locus YDR001C, strain nth1, hits give low values 0.986 | locus YDR069C, strain doa4, hits give low values 1.01 | locus YDR101C, strain arx1, hits give low values 0.985 | locus YDR137W, strain rgp1, hits give low values 1.02 | locus YDR150W, strain NUM1, hits give low values 0.966 | locus YDR159W, strain sac3, hits give low values 0.949 | locus YDR162C, strain NBP2, hits give low values 1.01 | locus YDR195W, strain ref2 0.959 | locus YDR297W, strain sur2, hits give low values 1 | locus YDR318W, strain mcm21, hits give low values 0.989 | locus YDR334W, strain swr1, hits give low values 1 | locus YDR335W, strain msn5, hits give low values 0.993 | locus YDR388W, hits give low values 0.979 | locus YDR392W, strain spt3, hits give low values 0.999 | locus YDR502C, strain sam2, hits give low values 0.979 | locus YEL003W, strain gim4, hits give low values 0.995 | locus YEL037C, strain rad23, hits give low values 0.993 | locus YEL061C, strain CIN8 (second series), hits give low values 0.999 | locus YEL061C, strain CIN8, hits give low values 1 | locus YER015W, strain faa2, hits give low values 1 | locus YER016W, strain bim1, hits give low values 0.975 | locus YER110C, hits give low values 0.976 | locus YER111C, strain swi4, hits give low values 1.01 | locus YER155C, strain BEM2 (second series), hits give low values 0.977 | locus YER155C, strain BEM2, hits give low values 0.98 | locus YER167W, strain BCK2, hits give low values 1.01 | locus YFR010W, strain ubp6, hits give low values 1.01 | locus YGL078C, strain dbp3, hits give low values 0.985 | locus YGL086W, strain mad1, hits give low values 0.99 | locus YGL167C, strain pmr1, hits give low values 0.987 | locus YGL173C, strain kem1, hits give low values 0.977 | locus YGL227W, strain vid30, hits give low values 1 | locus YGL240W, strain doc1, hits give low values 0.984 | locus YGL248W, strain PDE1, hits give low values 1.01 | locus YGL253W, strain hxk2, hits give low values 1 | locus YGR078C, strain PAC10, hits give low values 1.01 | locus YGR135W, strain pre9, hits give low values 0.974 | locus YGR229C, strain SMI1, hits give low values 1.02 | locus YGR252W, strain gcn5, hits give low values 0.982 | locus YHR013C, strain ard1, hits give low values 1 | locus YHR027C, strain rpn1, hits give low values 0.997 | locus YHR030C, strain SLT2, hits give low values 1 and 0.969 | locus YHR079C, strain IRE1 (second series), hits give low values 0.986 | locus YHR079C, strain IRE1, hits give low values 0.968 | locus YHR094C, strain hxt1, hits give low values 0.973 | locus YHR129C, strain ARP1, hits give low values 1.01 | locus YHR142W, strain chs7, hits give low values 1 | locus YHR200W, strain rpn10, hits give low values 0.981 | locus YIL066C, strain RNR3, hits give low values 1 | locus YIL073C, strain SPO22, hits give low values 0.927 | locus YIL125W, strain kgd1, hits give low values 0.994 | locus YIR030C, strain dcg1, hits give low values 0.979 | locus YJL092W, strain hpr5, hits give low values 0.999 | locus YJL095W, strain BCK1 (second series), hits give low values 0.998 | locus YJL095W, strain BCK1, hits give low values 1.04 and 0.962 | locus YJL115W, strain asf1, hits give low values 1 | locus YJL129C, strain trk1, hits give low values 0.988 | locus YJL134W, strain LCB3, hits give low values 0.995 | locus YJL154C, strain vps35, hits give low values 1 | locus YJL164C, strain tpk1, hits give low values 1.01 | locus YJL166W, strain qcr8, hits give low values 0.95 | locus YJL168C, strain set2, hits give low values 0.986 | locus YJL187C, strain SWE1 (second series), hits give low values 0.977 | locus YJR043C, strain POL32, hits give low values 1.01 | locus YJR066W, strain TOR1, hits give low values 0.942
